Test results as given in publication PMC7862700, “An all-to-all approach to the identification of sequence-specific readers for epigenetic DNA modifications on cytosine”.

Legend:
Experiment in all cases: DAPPL (digital affinity profiling via proximity ligation, sequencing); 10 mM Tris-HCl pH 7.5, 50 mM NaCl, 1 mM DTT, 4% glycerol, room temperature, 30 min; GST-TFs on glutathione beads, 16-mer random dsDNA library, 0.1% formaldehyde crosslink after washing; high values mean tight binding
Details in all cases: protein: recombinant; tags: N-terminal GST; dsDNA, one strand shown
FLI1 = target: T1, FLI1 (Homo sapiens, UniProt Q01543 1-452)
T1 sequence: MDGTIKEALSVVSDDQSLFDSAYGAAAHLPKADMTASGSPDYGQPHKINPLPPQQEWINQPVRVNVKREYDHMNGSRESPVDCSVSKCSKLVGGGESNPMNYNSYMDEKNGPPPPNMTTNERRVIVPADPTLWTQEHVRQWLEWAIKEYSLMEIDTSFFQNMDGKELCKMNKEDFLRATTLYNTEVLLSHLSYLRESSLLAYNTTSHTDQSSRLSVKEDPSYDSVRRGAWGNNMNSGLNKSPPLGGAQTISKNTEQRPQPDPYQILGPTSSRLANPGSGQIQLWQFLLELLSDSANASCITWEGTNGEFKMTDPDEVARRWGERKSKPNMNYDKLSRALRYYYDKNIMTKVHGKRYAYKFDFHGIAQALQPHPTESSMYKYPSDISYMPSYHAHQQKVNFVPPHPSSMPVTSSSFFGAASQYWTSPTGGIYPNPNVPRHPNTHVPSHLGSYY
How it was run: (§1)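 Binding signal is each hexamer's read frequency for a factor divided by its frequency in the tag-only sample. The factors were GST-fused human transcription factors from yeast, captured on glutathione beads, DNA-barcoded and pooled with that sample. Pools were incubated with 200 nmole of a random double-stranded 16-mer DNA library in Tris/NaCl/DTT/glycerol buffer at room temperature for 30 min, then washed, crosslinked with 0.1% formaldehyde, proximity-ligated with BsaI/T4 ligase (1 h, 37 °C), PCR-amplified and sequenced on an Illumina NextSeq500.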

ELK1 = target: T2, ELK1 (Homo sapiens, UniProt P19419 1-428)
T2 sequence: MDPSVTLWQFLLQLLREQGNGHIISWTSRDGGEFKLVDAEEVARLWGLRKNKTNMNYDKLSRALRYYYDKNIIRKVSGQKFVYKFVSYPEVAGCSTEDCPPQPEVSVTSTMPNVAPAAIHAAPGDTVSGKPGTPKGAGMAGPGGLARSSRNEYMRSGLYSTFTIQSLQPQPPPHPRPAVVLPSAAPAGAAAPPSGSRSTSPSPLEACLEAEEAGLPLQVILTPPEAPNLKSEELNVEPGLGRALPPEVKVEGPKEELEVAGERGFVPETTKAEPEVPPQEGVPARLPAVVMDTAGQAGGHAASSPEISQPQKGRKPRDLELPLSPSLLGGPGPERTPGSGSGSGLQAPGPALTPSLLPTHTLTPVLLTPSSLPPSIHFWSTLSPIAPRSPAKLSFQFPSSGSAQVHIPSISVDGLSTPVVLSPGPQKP
How it was run: as §1

GABPA = target: T3, GABPA (Homo sapiens, UniProt Q06546 1-454)
T3 sequence: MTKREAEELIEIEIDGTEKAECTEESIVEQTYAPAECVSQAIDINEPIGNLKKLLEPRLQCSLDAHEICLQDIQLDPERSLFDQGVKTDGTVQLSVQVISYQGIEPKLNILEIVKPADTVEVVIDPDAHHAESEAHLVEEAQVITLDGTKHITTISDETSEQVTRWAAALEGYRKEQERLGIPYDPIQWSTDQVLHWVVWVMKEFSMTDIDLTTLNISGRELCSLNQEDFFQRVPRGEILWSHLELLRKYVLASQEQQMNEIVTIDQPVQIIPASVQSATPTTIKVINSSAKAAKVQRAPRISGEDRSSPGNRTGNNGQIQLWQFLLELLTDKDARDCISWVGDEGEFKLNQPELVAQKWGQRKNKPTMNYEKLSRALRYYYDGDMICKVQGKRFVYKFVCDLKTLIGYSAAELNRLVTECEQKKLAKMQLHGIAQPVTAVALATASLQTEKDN
How it was run: as §1

ERG = target: T4, ERG (Homo sapiens, UniProt P11308 1-479)
T4 sequence: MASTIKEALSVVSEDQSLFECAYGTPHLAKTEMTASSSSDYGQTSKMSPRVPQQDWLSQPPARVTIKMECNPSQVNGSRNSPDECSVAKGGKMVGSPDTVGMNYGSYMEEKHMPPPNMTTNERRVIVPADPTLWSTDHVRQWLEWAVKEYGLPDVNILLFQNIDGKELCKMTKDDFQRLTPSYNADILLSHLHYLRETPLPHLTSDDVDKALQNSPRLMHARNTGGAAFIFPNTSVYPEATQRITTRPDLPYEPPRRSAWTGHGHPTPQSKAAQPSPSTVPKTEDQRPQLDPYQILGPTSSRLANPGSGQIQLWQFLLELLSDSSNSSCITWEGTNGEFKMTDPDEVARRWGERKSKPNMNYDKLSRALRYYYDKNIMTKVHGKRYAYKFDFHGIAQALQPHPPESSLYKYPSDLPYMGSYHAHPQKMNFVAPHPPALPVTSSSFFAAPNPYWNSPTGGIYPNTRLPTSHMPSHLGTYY
How it was run: as §1

ELF1 = ELF1 (Homo sapiens, UniProt P32519 1-619)
Sequence of ELF1 (P32519 whole entry): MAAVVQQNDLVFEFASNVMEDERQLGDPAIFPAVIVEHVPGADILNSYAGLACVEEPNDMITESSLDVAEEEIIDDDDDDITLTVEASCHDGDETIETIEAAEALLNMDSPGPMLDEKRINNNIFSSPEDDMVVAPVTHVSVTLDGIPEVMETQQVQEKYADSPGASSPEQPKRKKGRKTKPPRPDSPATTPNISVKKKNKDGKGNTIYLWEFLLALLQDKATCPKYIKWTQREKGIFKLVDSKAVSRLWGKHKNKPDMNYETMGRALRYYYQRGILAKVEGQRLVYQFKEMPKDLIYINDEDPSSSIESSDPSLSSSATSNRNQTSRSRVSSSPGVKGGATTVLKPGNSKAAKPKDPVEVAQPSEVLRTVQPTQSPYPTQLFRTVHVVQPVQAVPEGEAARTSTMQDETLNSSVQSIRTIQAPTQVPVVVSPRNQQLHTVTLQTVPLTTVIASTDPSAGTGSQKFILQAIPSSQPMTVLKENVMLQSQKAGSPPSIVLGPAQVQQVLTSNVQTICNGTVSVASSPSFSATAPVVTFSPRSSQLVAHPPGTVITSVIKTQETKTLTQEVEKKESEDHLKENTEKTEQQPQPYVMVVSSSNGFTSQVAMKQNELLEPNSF
How it was run: as §1

EHF = target: T5, EHF (Homo sapiens, UniProt Q9NZC4 1-300)
T5 sequence: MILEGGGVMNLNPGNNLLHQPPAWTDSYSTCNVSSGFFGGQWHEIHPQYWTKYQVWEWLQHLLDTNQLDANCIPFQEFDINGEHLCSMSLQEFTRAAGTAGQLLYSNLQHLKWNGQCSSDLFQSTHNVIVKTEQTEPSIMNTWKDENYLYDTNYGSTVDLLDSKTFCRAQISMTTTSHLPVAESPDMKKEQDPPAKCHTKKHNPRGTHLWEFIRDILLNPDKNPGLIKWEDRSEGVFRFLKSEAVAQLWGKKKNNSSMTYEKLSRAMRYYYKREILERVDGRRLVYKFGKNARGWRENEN
How it was run: as §1

SPI1 = SPI1 (Homo sapiens, UniProt P17947 1-270)
How it was run: as §1

SPIB = SPIB (Homo sapiens, UniProt Q01892 1-262)
Sequence of SPIB (Q01892 whole entry): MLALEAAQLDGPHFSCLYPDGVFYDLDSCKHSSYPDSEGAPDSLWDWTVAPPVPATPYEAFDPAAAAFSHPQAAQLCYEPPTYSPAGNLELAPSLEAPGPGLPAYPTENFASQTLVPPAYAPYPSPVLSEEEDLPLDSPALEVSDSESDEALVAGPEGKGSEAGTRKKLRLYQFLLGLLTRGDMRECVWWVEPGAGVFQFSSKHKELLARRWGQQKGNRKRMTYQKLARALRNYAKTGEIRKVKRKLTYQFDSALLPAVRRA
How it was run: as §1

ELK3 = target: T6, ELK3 (Homo sapiens, UniProt P41970 1-407)
T6 sequence: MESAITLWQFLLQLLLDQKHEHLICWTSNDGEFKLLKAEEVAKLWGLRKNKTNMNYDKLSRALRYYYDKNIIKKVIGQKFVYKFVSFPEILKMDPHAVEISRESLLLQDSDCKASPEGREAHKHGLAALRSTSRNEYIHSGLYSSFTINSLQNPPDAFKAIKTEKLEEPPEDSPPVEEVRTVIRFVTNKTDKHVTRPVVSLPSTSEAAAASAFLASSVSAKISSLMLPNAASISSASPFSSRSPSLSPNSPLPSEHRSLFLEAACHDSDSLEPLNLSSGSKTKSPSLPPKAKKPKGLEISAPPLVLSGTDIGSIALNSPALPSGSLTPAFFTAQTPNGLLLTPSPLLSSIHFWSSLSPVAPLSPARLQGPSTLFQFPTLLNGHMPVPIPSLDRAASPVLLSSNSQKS
How it was run: as §1

Sequence	binding signal (FLI1)	binding signal (ELK1)	binding signal (GABPA)	binding signal (ERG)	binding signal (ELF1)	binding signal (EHF)	binding signal (SPI1)	binding signal (SPIB)	binding signal (ELK3)
CTACGC	1.71 fold enrichment (6-mer frequency, TF over GST control)	1.59 fold enrichment (6-mer frequency, TF over GST control)	1.56 fold enrichment (6-mer frequency, TF over GST control)	1.47 fold enrichment (6-mer frequency, TF over GST control)	1.55 fold enrichment (6-mer frequency, TF over GST control)	1.56 fold enrichment (6-mer frequency, TF over GST control)	1.59 fold enrichment (6-mer frequency, TF over GST control)	1.6 fold enrichment (6-mer frequency, TF over GST control)	1.56 fold enrichment (6-mer frequency, TF over GST control)
ACTCTT	1.17 fold enrichment (6-mer frequency, TF over GST control)	1.24 fold enrichment (6-mer frequency, TF over GST control)	1.22 fold enrichment (6-mer frequency, TF over GST control)	1.24 fold enrichment (6-mer frequency, TF over GST control)	1.25 fold enrichment (6-mer frequency, TF over GST control)	1.2 fold enrichment (6-mer frequency, TF over GST control)	1.19 fold enrichment (6-mer frequency, TF over GST control)	1.25 fold enrichment (6-mer frequency, TF over GST control)	1.47 fold enrichment (6-mer frequency, TF over GST control)
CCTCCC	1.42 fold enrichment (6-mer frequency, TF over GST control)	1.43 fold enrichment (6-mer frequency, TF over GST control)	1.45 fold enrichment (6-mer frequency, TF over GST control)	1.47 fold enrichment (6-mer frequency, TF over GST control)	1.54 fold enrichment (6-mer frequency, TF over GST control)	1.57 fold enrichment (6-mer frequency, TF over GST control)	1.48 fold enrichment (6-mer frequency, TF over GST control)	1.48 fold enrichment (6-mer frequency, TF over GST control)	1.45 fold enrichment (6-mer frequency, TF over GST control)
ATAACC	1.21 fold enrichment (6-mer frequency, TF over GST control)	1.27 fold enrichment (6-mer frequency, TF over GST control)	1.22 fold enrichment (6-mer frequency, TF over GST control)	1.13 fold enrichment (6-mer frequency, TF over GST control)	1.23 fold enrichment (6-mer frequency, TF over GST control)	1.15 fold enrichment (6-mer frequency, TF over GST control)	1.06 fold enrichment (6-mer frequency, TF over GST control)	1.25 fold enrichment (6-mer frequency, TF over GST control)	1.37 fold enrichment (6-mer frequency, TF over GST control)
CTGCGA	1.25 fold enrichment (6-mer frequency, TF over GST control)	1.31 fold enrichment (6-mer frequency, TF over GST control)	1.34 fold enrichment (6-mer frequency, TF over GST control)	1.29 fold enrichment (6-mer frequency, TF over GST control)	1.32 fold enrichment (6-mer frequency, TF over GST control)	1.26 fold enrichment (6-mer frequency, TF over GST control)	1.33 fold enrichment (6-mer frequency, TF over GST control)	1.45 fold enrichment (6-mer frequency, TF over GST control)	1.19 fold enrichment (6-mer frequency, TF over GST control)
TAAAGT	1.22 fold enrichment (6-mer frequency, TF over GST control)	1.14 fold enrichment (6-mer frequency, TF over GST control)	1.24 fold enrichment (6-mer frequency, TF over GST control)	1.17 fold enrichment (6-mer frequency, TF over GST control)	1.18 fold enrichment (6-mer frequency, TF over GST control)	1.18 fold enrichment (6-mer frequency, TF over GST control)	1.21 fold enrichment (6-mer frequency, TF over GST control)	1.11 fold enrichment (6-mer frequency, TF over GST control)	1.38 fold enrichment (6-mer frequency, TF over GST control)
TACTCT	1.37 fold enrichment (6-mer frequency, TF over GST control)	1.5 fold enrichment (6-mer frequency, TF over GST control)	1.52 fold enrichment (6-mer frequency, TF over GST control)	1.34 fold enrichment (6-mer frequency, TF over GST control)	1.42 fold enrichment (6-mer frequency, TF over GST control)	1.45 fold enrichment (6-mer frequency, TF over GST control)	1.44 fold enrichment (6-mer frequency, TF over GST control)	1.33 fold enrichment (6-mer frequency, TF over GST control)	1.56 fold enrichment (6-mer frequency, TF over GST control)
